Measurements from the supplement of paper PMC6411743.
± gives the standard deviation of the averaged measurements. About 6,200 targets were measured; listed, in parts, are those with the largest changes and a random draw of the rest.

Compound: Nc1ncnc2c1ncn2[C@@H]1O[C@H](COP(=O)(O)OP(=O)(O)NP(=O)(O)O)[C@@H](O)[C@H]1O [adenylyl imidodiphosphate]
Assay: NP40-soluble protein abundance relative to vehicle (solubility fold change) (ratio); higher = more soluble protein in presence of AMP-PNP
How it was run: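 Across three independent experiments, values are fold changes against the detergent-processed vehicle for each replicate, based on vsn-normalised intensities. The samples were Jurkat crude lysate treated with eight concentrations (0.1 to 10 mM) for 10 min at room temperature and then 3 min at 37 °C. Lysate was solubilised with 0.8% NP40 and benzonase, ultracentrifuged, and the supernatant analysed by TMT-labelled LC-MS/MS.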

Sequence of UniProt P52824 (P52824 whole entry, one chain of several): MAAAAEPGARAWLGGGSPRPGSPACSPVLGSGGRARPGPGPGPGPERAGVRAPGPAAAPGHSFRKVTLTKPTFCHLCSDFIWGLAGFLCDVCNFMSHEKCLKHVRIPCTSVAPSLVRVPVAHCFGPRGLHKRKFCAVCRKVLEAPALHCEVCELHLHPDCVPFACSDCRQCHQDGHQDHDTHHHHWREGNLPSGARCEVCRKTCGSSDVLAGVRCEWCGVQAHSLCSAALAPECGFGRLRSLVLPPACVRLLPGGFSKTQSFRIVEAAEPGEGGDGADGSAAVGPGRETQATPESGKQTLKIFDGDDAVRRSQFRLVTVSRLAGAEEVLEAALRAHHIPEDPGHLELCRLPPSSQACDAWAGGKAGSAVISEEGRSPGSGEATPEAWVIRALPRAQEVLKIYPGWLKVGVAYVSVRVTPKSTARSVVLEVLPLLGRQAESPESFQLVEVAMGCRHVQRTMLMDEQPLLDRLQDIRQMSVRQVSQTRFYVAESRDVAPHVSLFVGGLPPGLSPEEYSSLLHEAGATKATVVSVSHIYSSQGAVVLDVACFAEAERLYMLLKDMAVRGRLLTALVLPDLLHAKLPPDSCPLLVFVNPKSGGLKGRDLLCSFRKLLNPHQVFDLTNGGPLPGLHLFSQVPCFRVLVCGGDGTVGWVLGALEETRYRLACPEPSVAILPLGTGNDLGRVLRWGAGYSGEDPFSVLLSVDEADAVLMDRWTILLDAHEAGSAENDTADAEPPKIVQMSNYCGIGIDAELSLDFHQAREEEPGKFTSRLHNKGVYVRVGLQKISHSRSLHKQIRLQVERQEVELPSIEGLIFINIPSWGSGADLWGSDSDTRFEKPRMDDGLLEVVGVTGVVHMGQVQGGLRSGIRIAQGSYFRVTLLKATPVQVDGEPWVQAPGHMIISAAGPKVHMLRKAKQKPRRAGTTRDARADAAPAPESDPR
Sequence of UniProt P16403 (P16403 whole entry): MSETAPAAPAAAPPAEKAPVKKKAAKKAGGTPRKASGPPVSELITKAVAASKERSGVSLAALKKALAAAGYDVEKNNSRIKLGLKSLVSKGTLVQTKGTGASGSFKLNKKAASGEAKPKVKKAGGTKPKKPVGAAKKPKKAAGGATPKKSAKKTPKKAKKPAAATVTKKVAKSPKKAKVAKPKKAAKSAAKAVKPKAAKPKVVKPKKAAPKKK
Sequence of UniProt O95782 (O95782 whole entry): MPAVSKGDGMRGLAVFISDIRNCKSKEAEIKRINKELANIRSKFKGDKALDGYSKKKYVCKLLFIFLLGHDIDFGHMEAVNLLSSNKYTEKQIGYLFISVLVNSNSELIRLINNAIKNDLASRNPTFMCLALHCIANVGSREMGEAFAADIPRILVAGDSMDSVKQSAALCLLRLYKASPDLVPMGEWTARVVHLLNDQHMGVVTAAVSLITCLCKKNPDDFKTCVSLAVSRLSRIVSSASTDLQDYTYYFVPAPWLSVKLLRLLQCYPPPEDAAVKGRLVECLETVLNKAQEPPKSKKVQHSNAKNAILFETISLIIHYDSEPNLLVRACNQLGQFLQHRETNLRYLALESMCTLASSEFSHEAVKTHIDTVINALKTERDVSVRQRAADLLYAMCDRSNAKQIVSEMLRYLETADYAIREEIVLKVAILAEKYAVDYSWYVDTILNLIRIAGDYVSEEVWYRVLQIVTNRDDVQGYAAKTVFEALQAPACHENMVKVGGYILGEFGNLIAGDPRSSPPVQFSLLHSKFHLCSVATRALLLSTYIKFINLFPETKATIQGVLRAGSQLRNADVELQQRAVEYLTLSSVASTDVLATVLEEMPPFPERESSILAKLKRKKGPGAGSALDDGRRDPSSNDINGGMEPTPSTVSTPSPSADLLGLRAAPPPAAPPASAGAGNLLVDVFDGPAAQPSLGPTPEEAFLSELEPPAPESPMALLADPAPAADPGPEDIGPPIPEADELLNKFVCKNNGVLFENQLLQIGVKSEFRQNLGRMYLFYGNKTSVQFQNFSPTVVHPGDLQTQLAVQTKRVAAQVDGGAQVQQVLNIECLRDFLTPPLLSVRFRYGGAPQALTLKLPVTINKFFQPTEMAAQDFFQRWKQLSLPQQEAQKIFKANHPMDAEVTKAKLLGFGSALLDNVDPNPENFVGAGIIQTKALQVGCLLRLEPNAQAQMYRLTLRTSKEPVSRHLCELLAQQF
Sequence of UniProt P43155 (P43155 whole entry): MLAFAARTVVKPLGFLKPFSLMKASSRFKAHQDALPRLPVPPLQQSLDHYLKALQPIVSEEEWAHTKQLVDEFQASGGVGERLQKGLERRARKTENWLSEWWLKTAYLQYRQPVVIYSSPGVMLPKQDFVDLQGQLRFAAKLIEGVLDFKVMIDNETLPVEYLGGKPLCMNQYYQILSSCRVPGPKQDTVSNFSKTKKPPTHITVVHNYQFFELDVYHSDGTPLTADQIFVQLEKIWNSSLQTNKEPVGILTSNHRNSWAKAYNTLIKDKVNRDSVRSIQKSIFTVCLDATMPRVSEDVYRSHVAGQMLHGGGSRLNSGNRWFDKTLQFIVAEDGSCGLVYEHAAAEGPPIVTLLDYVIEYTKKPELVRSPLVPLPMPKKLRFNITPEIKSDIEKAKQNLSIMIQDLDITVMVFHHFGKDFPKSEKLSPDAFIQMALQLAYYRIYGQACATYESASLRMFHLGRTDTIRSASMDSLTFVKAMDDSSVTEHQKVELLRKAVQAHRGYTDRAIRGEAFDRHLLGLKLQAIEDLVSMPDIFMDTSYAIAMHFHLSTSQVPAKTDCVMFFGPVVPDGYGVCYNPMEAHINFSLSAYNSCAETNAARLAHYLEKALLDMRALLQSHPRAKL
Sequence of UniProt P85037 (P85037 whole entry): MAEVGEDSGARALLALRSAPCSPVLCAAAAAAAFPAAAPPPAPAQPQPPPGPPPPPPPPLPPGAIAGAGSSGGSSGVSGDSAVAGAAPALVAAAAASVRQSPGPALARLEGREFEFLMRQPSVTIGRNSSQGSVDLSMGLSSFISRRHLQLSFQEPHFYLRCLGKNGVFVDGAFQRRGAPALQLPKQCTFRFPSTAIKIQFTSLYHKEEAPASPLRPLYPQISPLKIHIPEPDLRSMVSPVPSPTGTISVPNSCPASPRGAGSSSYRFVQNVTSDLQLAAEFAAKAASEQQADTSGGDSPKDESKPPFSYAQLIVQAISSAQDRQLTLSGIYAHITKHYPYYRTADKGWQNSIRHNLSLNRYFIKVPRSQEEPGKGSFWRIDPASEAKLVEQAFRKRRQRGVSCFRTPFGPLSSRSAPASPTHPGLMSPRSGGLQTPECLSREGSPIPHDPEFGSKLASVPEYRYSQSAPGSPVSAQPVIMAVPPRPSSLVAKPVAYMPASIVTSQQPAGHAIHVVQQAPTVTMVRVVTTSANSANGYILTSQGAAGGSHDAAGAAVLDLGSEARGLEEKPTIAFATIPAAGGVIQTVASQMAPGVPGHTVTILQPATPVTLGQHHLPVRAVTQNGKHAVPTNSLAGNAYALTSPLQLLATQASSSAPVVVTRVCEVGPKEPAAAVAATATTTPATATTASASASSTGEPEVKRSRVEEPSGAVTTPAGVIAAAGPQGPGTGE
Sequence of UniProt P33981 (P33981 whole entry): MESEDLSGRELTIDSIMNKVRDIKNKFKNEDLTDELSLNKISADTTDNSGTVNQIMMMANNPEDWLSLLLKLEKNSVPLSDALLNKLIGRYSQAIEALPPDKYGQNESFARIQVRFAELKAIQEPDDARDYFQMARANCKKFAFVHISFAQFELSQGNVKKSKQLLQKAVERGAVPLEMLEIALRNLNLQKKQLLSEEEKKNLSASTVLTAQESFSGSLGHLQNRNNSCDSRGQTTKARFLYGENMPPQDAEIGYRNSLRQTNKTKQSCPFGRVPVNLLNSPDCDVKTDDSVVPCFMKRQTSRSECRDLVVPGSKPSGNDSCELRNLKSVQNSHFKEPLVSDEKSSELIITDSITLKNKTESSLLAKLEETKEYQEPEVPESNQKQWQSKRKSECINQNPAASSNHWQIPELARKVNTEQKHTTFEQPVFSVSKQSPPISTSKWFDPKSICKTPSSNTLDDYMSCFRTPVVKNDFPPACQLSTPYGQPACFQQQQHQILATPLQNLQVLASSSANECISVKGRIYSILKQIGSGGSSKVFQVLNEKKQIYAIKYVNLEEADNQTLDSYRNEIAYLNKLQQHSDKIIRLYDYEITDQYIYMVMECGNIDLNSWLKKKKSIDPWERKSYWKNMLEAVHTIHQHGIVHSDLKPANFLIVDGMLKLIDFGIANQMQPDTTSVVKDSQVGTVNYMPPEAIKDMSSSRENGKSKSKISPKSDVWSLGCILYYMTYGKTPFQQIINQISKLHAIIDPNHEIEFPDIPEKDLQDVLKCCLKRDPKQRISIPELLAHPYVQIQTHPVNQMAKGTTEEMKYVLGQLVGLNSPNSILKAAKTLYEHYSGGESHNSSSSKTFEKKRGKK
Sequence of UniProt Q0VDF9 (Q0VDF9 whole entry): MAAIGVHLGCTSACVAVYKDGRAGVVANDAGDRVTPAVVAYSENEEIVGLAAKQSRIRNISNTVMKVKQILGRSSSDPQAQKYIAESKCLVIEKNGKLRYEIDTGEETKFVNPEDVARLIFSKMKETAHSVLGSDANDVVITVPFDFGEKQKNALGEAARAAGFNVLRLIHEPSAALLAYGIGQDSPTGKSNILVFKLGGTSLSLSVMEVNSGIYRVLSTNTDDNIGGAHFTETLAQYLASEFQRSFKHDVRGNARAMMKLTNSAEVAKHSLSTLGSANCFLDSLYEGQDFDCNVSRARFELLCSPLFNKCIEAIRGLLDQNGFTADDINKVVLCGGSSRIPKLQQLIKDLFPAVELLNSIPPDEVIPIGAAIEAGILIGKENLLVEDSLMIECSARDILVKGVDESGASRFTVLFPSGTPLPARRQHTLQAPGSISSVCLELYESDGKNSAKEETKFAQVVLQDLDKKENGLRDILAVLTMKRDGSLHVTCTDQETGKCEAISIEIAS

Target	NP40-soluble protein abundance (concentration: 1mM)	NP40-soluble protein abundance (concentration: 2mM)	NP40-soluble protein abundance (concentration: 4mM)	NP40-soluble protein abundance (concentration: 6mM)	NP40-soluble protein abundance (concentration: 8mM)	NP40-soluble protein abundance (concentration: 10mM)
UniProt O95104|O95104-3|O95104-2	1.1 ± 0.033	1.22 ± 0.083	1.26 ± 0.039	1.34 ± 0.14	1.39 ± 0.071	1.46 ± 0.063
UniProt P62805	0.903 ± 0.073	0.951 ± 0.018	0.964 ± 0.046	1.12 ± 0.18	1.25 ± 0.16	1.52 ± 0.25
CCNA2 (UniProt P20248)	1.03 ± 0.042	1.07 ± 0.057	1.01 ± 0.033	1.01 ± 0.028	0.975 ± 0.014	1.04 ± 0.071
UniProt P49750-3|P49750-4	1.07 ± 0.027	1.17 ± 0.077	1.17 ± 0.015	1.23 ± 0.065	1.25 ± 0.07	1.35 ± 0.085
UniProt P10619|P10619-2|X6R5C5|X6R8A1	0.979 ± 0.018	0.987 ± 0.086	0.984 ± 0.044	1.05 ± 0.11	1.06 ± 0.083	1.07 ± 0.13
HSPA14 (UniProt Q0VDF9)	1.01 ± 0.046	0.998 ± 0.032	1.01 ± 0.034	1.012 ± 0.0091	1.03 ± 0.059	1.02 ± 0.049
UniProt P33981|P33981-2	1.04 ± 0.027	1.021 ± 0.0069	1.05 ± 0.033	1.018 ± 0.01	1.02 ± 0.034	1.03 ± 0.036
TBL3 (UniProt Q12788)	1.07 ± 0.02	1.15 ± 0.05	1.21 ± 0.023	1.35 ± 0.027	1.46 ± 0.024	1.53 ± 0.075
LCP2 (UniProt Q13094)	1.02 ± 0.027	1.05 ± 0.053	0.992 ± 0.034	0.98 ± 0.0097	0.955 ± 0.042	0.947 ± 0.061
POLR1A (UniProt O95602)	1 ± 0.017	1 ± 0.086	1.07 ± 0.1	1.08 ± 0.12	1.07 ± 0.14	1.11 ± 0.14
UniProt O95782|O95782-2	0.994 ± 0.03	0.953 ± 0.058	1.07 ± 0.046	1.09 ± 0.044	1.13 ± 0.021	1.13 ± 0.056
HIST1H1C (UniProt P16403)	1.02 ± 0.05	1.13 ± 0.042	1.07 ± 0.023	1.17 ± 0.06	1.2 ± 0.095	1.54 ± 0.15
USP8 (UniProt P40818)	1.036 ± 0.0058	1.05 ± 0.033	1.048 ± 0.0058	0.997 ± 0.015	0.996 ± 0.042	1.01 ± 0.033
UniProt O94763	1.05 ± 0.048	1.13 ± 0.06	1.05 ± 0.05	1.02 ± 0.1	0.962 ± 0.063	1.02 ± 0.059
NCKAP1L (UniProt P55160)	0.975 ± 0.021	0.905 ± 0.085	0.955 ± 0.027	0.955 ± 0.072	0.975 ± 0.046	0.914 ± 0.037
UniProt P41227|P41227-2	1.02 ± 0.036	1.07 ± 0.06	1.09 ± 0.03	1.15 ± 0.081	1.12 ± 0.052	1.18 ± 0.039
FOXK1 (UniProt P85037)	0.999 ± 0.044	1.06 ± 0.086	1.01 ± 0.014	0.987 ± 0.015	0.9378 ± 0.0057	1.01 ± 0.02
FASN (UniProt P49327)	0.959 ± 0.021	0.874 ± 0.091	0.941 ± 0.026	0.913 ± 0.026	0.917 ± 0.035	0.896 ± 0.036
ITGA2 (UniProt P17301)	0.9944 ± 0.0014	1.02 ± 0.084	0.988 ± 0.024	1.019 ± 0.0071	1.01 ± 0.025	1.04 ± 0.011
UniProt P49588|P49588-2	1.01 ± 0.013	0.976 ± 0.05	0.967 ± 0.041	0.979 ± 0.013	0.954 ± 0.03	0.952 ± 0.05
VPS26A (UniProt O75436)	0.946 ± 0.045	0.861 ± 0.062	0.895 ± 0.019	0.872 ± 0.032	0.931 ± 0.046	0.829 ± 0.02
P0DN76|Q01081 (UniProt Q01081+P0DN76)	1.04 ± 0.065	1.06 ± 0.083	1.12 ± 0.05	1.29 ± 0.099	1.47 ± 0.18	1.51 ± 0.18
CIAO1 (UniProt O76071)	1.02 ± 0.021	0.986 ± 0.024	1.01 ± 0.053	1.01 ± 0.044	1 ± 0.021	0.978 ± 0.028
UniProt Q02078-2|Q02078-4|Q02078-6|Q02078-5	1.0199 ± 0.0007	1.03 ± 0.017	1.023 ± 0.0072	0.98 ± 0.014	0.9784 ± 0.0097	0.98 ± 0.053
ARID4A (UniProt P29374)	1.06 ± 0.053	1.07 ± 0.039	1.07 ± 0.036	1.03 ± 0.031	1.01 ± 0.032	1.07 ± 0.033
SDHB (UniProt P21912)	0.976 ± 0.045	1 ± 0.056	0.987 ± 0.063	1.03 ± 0.079	1.02 ± 0.075	1.04 ± 0.052
UniProt P55060|P55060-3	1 ± 0.012	1.02 ± 0.11	0.987 ± 0.032	1.01 ± 0.04	0.985 ± 0.027	1.02 ± 0.04
UniProt P62857	0.941 ± 0.041	0.993 ± 0.078	0.919 ± 0.069	0.837 ± 0.071	0.74 ± 0.057	0.847 ± 0.092
UniProt P52824|H0YA20	0.978 ± 0.0098	0.979 ± 0.023	0.955 ± 0.028	0.99 ± 0.025	0.96 ± 0.039	0.986 ± 0.03
UniProt P43155|P43155-2|P43155-3	0.974 ± 0.057	0.965 ± 0.011	1 ± 0.032	1.01 ± 0.086	1.01 ± 0.061	1.01 ± 0.077
